Bioassay records deposited in PubChem by National Center for Advancing Translational Sciences (NCATS).
MARV entry inh: blocks Marburg virus binding to or entry into cells | Potency, µM (highest dose often 37.8 µM), without a hit: at the top dose activity change, negative = inhibition, hits mostly inhibitors | 300,000 compounds, 1.8% hits | Marburg virus pseudotyped entry inhibition, cell reporter | AID 540276; calls by dose curve; tested in HEK293 cells; further: potency means the concentration at half of the fitted maximal effect
FMDV inh: antivirals against foot and mouth disease virus; 410,000 compounds, 1.2% hits; AID 1159524; FMDV antiviral cell-based qHTS; Potency, µM (top dose mostly 57.9 µM), inactives show at the top dose activity change, negative = inhibition, actives largely listed as inhibitors; calls by dose curve; tested in HEK293T cells; further: read-out not given here; potency means the concentration at half of the fitted maximal effect; nearly all actives have a fitted effect of over 45% in size
HCV inh: blocks hepatitis C virus; 340,000 compounds, 3.4% hits; Potency, µM (titrated, usually from 41.8 µM), for inactives: at the highest dose activity change, negative = inhibition, hits mostly inhibitors; Huh7.5.1 HCVcc-Cre infection, luciferase reporter, 44 h; further: potency means the concentration at half of the fitted maximal effect
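A cell-based infection assay in which seeded cells (1,000 per well) receive test compound after 4 h, are inoculated with HCVcc-Cre at approximately 0.5 moi, and are incubated 44 h before luminescence detection.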
HCMV inh: human cytomegalovirus inhibition. HFF cells, HCMV-luciferase reporter, 72 h; active compounds read low. 410,000 compounds, 4.5% hits. activity change, negative = inhibition, % at 57.5 µM. AID 1259415; in the data active means activity change below about -60%; inconclusive means no clear call, values can overlap the other calls; inactive means above about -39%
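Screen run at 2 compound doses on HFFs infected with reporter HCMV, MOI 1 PFU/cell. Luciferase activity from cell lysates at 72 h post infection gave inhibition relative to buffer-only and Salinomycin wells.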
FBPA Giardia inh: inhibitors of Giardia lamblia fructose-1,6-bisphosphate aldolase; Potency, µM (top dose mostly 59.6 µM), without a hit: top-dose activity, negative = inhibition, usual class: inhibitors; purified Giardia FBPA; A8B2U2; 290,000 compounds, 0.71% hits; further: potency means the concentration at half of the fitted maximal effect; nearly all actives have a fitted effect of over 55% in size
Target sequence (A8B2U2 whole entry, looked up): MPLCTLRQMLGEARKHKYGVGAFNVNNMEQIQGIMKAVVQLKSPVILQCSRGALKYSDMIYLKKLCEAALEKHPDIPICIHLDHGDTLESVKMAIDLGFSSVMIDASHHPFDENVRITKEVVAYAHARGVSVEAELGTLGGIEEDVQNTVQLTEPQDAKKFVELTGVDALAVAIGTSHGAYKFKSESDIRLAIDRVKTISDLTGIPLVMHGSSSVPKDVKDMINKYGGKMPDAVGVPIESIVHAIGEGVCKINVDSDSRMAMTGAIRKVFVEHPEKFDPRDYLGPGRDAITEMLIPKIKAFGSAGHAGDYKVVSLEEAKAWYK
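40 nM FBPA preincubated 10 min at RT with compound (up to 57.5 uM final), then substrate plus GAPDH/TPI/NAD/arsenate coupling and diaphorase/resazurin added. Fluorescence read after 20 min at RT, 525/598 nm.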
Lassa entry inh: inhibitors of Lassa virus binding or cell entry; Lassa virus pseudotype entry inhibition, cell reporter; Potency, µM (doses to about 37.9 µM), for the others: at the highest dose activity change, negative = inhibition, usual class: inhibitors; AID 540256; 300,000 compounds, 1.2% hits; calls by dose curve; tested in HEK293 cells; further: potency means the concentration at half of the fitted maximal effect; nearly all actives have a fitted effect of over 50% in size
* hit, by the source's call; ? = inconclusive; . = no result shown; + = active, no number; ! = not active in a repeat; [ ] = dose if it differs, or a comment. In the library only some 8.3% were active in any assay of this set; here they are far more common. Unless noted, the call rests on the fitted dose curve; in most records, active means well fitted curve in the direction sought with a large enough effect; inconclusive means small, poorly fitted or top-dose-only effect, or another doubt; inactive means no such curve, though single readings can be large; an effect the other way counts as inactive or inconclusive. On the % scale 0 is the no-effect control and ±100 the full control effect.

SMILES	MARV entry inh	FMDV inh	HCV inh	HCMV inh	FBPA Giardia inh	Lassa entry inh
CN(Cc1ccco1)c1nc(-c2ccccc2C(F)(F)F)nc2ccccc12	.	-17.9%	.	.	-6.5%	.
N/C(=N\OC(=O)/C=C/c1ccccc1)c1ccccn1	7.94µM*	-34.0%	2.4%	7.9	1.4%	-25.6%[46.1 µM]
Cc1noc(-c2ccc(N3CCCCC3)c([N+](=O)[O-])c2)n1	?	48.8%	.	60.2	.	-2.5%[46.1 µM]
O=S(=O)(Nc1cccc(-c2ccc(N3CCCCC3)nn2)c1)c1ccc(F)cc1F	.	40.6%	.	56.3	.	1.6%[46.1 µM]
Cc1ccc(O)c(C(=O)CC(=O)c2ccccc2Cl)c1	?	20.5%	5.01µM*	-9.4	0.9%	?
COc1ccc(/C(O)=C2/C(=O)C(=O)N(CCN(C)C)C2c2ccc(OC)c(OC)c2)c(C)c1 (centres undefined)	5.1%	-14.0%	-0.8%	-71.1*	-8.5%	-2.8%
Cc1cc(C)n(-c2nc(SCC(=O)O)c3c4c(sc3n2)CCCC4)n1	.	.	.	.	3.6%	.
Cc1ccc(C(=O)N2CCOc3ccc(CN4CCN(Cc5ccccn5)CC4)cc3C2)cc1	.	6.5%	.	.	.	.
COc1cc(/C=N/NC(=O)c2cc(-c3ccccc3)sc2N)cc(OC)c1OC	?	-25.3%	?	20.9	-4.1%	15.8µM*
Cc1nc2cnc(N(C)C)nc2n(CCC#N)c1=O	.	6.2%	.	.	4.8%	.
CCn1c(=O)c2cc(C(=O)Nc3cc(C)c(Cl)cc3OC)sc2c2ccccc21	-1.9%[46.1 µM]	-4.6%	.	-105.6*	.	17.9%[46.1 µM]
COc1ccc(-c2cccc3c2OC(CNC(=O)c2ccccc2-n2cccn2)C3)nn1 (centres undefined)	.	-1.7%	.	.	.	.
COCCNc1nnc(SC(C)C(=O)Nc2c(C)n(C)n(-c3ccccc3)c2=O)s1 (centres undefined)	9.1%	-7.8%	22.2%	-28.3	.	8.5%
Cc1cccc(C)c1NC(=O)CN1CCN(c2ccc(C(F)(F)F)cn2)CC1	.	-22.5%	.	?	.	.
O=[N+]([O-])c1cccc2nc3ccccc3c(NCCCn3ccnc3[N+](=O)[O-])c12	?	14.1µM*	?	-97.2*	.	?
Cc1ccc(C)c(N2CCN(C(=O)Cn3c(-c4cccs4)cc4ccccc43)CC2)c1	.	-8.5%	.	4.7	.	?
COc1ccc(-c2nc(SCC(=O)NCc3nc4ccccc4n3C)n3[nH]c(=O)cc3n2)cc1	.	-20.5%	.	21.3	.	-14.8%[46.1 µM]
CC(=NNc1nc2ccccc2s1)c1ccncn1	?	0.0%	?	-100.4*	.	?
CC#CCN1C(=O)N(C)C(c2ccccc2)C(C(=O)OC)=C1C (centres undefined)	-3.5%[14.2 µM]	.	.	.	.	.
COc1ccccc1N1CCN(C(=O)c2nc(SC)ncc2Cl)CC1	-19.4%[46.1 µM]	25.4%	.	21.2	.	?
CCC(OCC(O)CN1CCN(CCN2C(=O)c3cccc4cccc(c34)C2=O)CC1)c1ccccc1 (centres undefined)	?	28.2µM*	7.94µM*	?	-22.9%	?
COc1cc(/C=C2\SC(=O)NC2=O)ccc1Oc1ccc([N+](=O)[O-])cc1[N+](=O)[O-]	0.7%[46.1 µM]	-3.4%	-4.8%	-75.1*	-2.8%	-25.1%
COc1ccc(N(CC(=O)N/N=C/c2ccc(OC3CSC3)cc2)S(=O)(=O)c2ccccc2)cc1	?	-19.3%	?	?	0.8%	?
COC(=O)c1ccc(CN2CCOc3ccc(CN4CCC(O)(c5cccnc5)CC4)cc3C2)cc1	.	17.8µM*	.	.	.	.
O=C(Nc1ccc2nc(-c3cccs3)c(-c3cccs3)nc2c1)NC1CC1	-22.2%	-24.4%	25.1µM*	-37.9	-4.8%	-22.4%
SMILES	MARV entry inh	FMDV inh	HCV inh	HCMV inh	FBPA Giardia inh	Lassa entry inh
CCOC(=O)c1c(NC(=O)CN2C(=O)NC(C)(c3ccc(Cl)cc3)C2=O)sc(C(=O)NC)c1C (centres undefined)	?	0.0%	14.1µM*	1.5	4.3%	?
O=C(COc1ccc(Cl)cc1Cl)NC(=S)Nc1ccccc1C(=O)O	.	.	.	.	-4.8%	.
O=C(NC1CC1)c1ccc2c(c1)N(Cc1ccc(Cl)cc1)CCS2	.	-28.0%	22.4µM*	?	-5.2%	.
COc1ccc(F)cc1C(=O)C1CCCN(Cc2cccn2-c2ccccn2)C1 (centres undefined)	?	-29.0%	?	?	3.8%	10µM*
CCCCC/C=C\C[C@@H](O)/C=C/C=C\C/C=C\CCCC(=O)O	.	.	.	.	6.4%	.
CN(C)c1ccc(-[n+]2c(-c3ccccc3)cc(-c3ccccc3)cc2-c2ccccc2)cc1	?	31.6µM*	7.08µM*	-98.9*	4.3%	?
Clc1ccc2[nH]c3c(NCC4CCCO4)ncnc3c2c1 (centres undefined)	0.0%	.	.	-65.1*	-6.8%	.
COc1ccccc1N1CCN(c2ccc(-c3nc(-c4ccccc4)no3)cc2[N+](=O)[O-])CC1	?	-13.1%	.	17.8	.	-0.5%[46.1 µM]
O=c1c2ccccc2nc(/C=C/c2ccccc2)n1-c1ccccc1O	?	-13.9%	-27.7%	-94.9*	-6.0%	?
Cc1cc(N2CCN(C)CC2)nc2ccc(NC(=O)Nc3ccccc3)cc12	.	42.2%	.	?	.	1.5%[46.1 µM]
CCN(CC)CCn1c(=N)n(CCOc2ccccc2)c2ccccc21	4.11µM*	?	10µM*	?	0.5%	20.6µM*
COc1ccc(-c2ccc(F)cc2)cc1C1C2C=CCC(C)C2C(=O)N1Cc1ccccc1 (centres undefined)	.	.	.	.	-2.3%	.
CC(=O)Nc1nc2c(ccc3ccccc32)s1	.	38.2%	?	118.6	-4.8%	.
CCCCn1c(NC(=O)c2ccccc2)nc2ccccc21	?	.	12.6µM*	-27.2	?	?
CCC1=Nc2cc(C(=O)NCCc3ccccc3)ccc2Sc2ccc(Cl)cc21	-13.6%[46.1 µM]	-1.9%	.	4.2	.	?
O=C(Nc1ccc2c(c1)CCCN2C(=O)c1ccco1)c1cc([N+](=O)[O-])ccc1Cl	?	?	?	-5.8	.	2.51µM*
CC(=O)OC1(c2ccccc2)CCN(C)CC1(C)C (centres undefined)	.	7.6%	14.9%	-80.0*	-0.9%	.
CCOC(=O)C1=C(O)CCn2c1nc1ccccc12	23.8%	-12.4%	-3.5%	-107.4*	8.6%	-5.7%
CNC(=O)COc1ccc(Nc2nnc(-c3ccc(C)c(S(=O)(=O)NC(C)(C)C)c3)c3ccccc23)cc1	.	26.8%	.	?	.	?
